Assay results reported in the supplement of paper PMC10849652.
About 7,900 targets were measured; listed, in parts, are those with a hit and a random draw of the rest. About 0.6% of all pairs of compound and target were hits. Unmarked numbers belong to inactive results.

Legend:
Experiment in all cases: log2 fold change, soluble protein after heating vs DMSO (PISA); higher = thermal stabilisation; K562 cells, 10 uM, 30 min; active = over 0.2 and 3.5 SD of the protein, either way, in both replicates (recomputed)
[1] = compound: CC[C@@H]1C(=O)N(C)c2cnc(Nc3ccc(C(=O)NC4CCN(C)CC4)cc3OC)nc2N1C1CCCC1
Outline: (§1)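 K562 cells at 2×10^6 cells/mL were treated for 30 min with 10 μM compound, and aliquots were heated for 3 min over 48°C-58°C before pooling. Extraction used PBS with 0.5% NP-40 at 4°C, and soluble protein was the supernatant after 21,000xg for 90 min, measured by TMTpro 16plex LC-MS/MS with channel sums equalised. Thermal stability values, relative to control samples and from duplicates, are log2 fold changes.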

[2] = compound: CC[C@@H]1C(=O)N(C)c2cnc(Nc3ccc(C(=O)N[C@H]4CC[C@H](N5CCN(CC6CC6)CC5)CC4)cc3OC)nc2N1C(C)C [volasertib]
Outline: as §1

[3] = compound: CC[C@H](C)N1C=C(C2=C(C=C(C=C21)C3=CN=C(C=C3)N4CCNCC4)C(=O)NCC5=C(C=C(NC5=O)C)C)C
Outline: as §1

[4] = compound: CC[C@H](C)[C@@H](C(=O)N[C@@H]([C@@H](C)O)C(=O)N[C@@H](CC(C)C)C(=O)[C@]1(CO1)C)NC(=O)[C@H]([C@@H](C)CC)N(C)C(=O)C [epoxomicin]
Outline: as §1

[5] = compound: CCn1c(C(=O)N(C2CC2)C2CC2)cc2c3c(ncn3C)c(Nc3cc(C)n(C)n3)nc21
Outline: as §1

[6] = compound: CCn1cc(-c2ccnc3[nH]c(-c4cccc(CN(C)C)c4)cc23)c(-c2ccc(NC(=O)N(C)C)cc2)n1
Outline: as §1

[7] = compound: CN(C)CC(=O)Nc1ccc2[nH]c(=O)c3ccccc3c2c1
Outline: as §1

[8] = compound: CN(CCOC1=CC=C(C=C1)C[C@H]2C(=O)NC(=O)S2)C3=CC=CC=N3 (racemic) [rosiglitazone]
Outline: as §1

[9] = compound: CN1C2=C(C3=C1C(=O)N(N=C3)CC4=CC(=CC=C4)N)SC(=C2)S(=O)C
Outline: as §1

[10] = compound: CN1CCC(CNc2ccc3ncc(-c4cccc(OC(F)(F)F)c4)n3n2)CC1
Outline: as §1

[11] = compound: CN1CCN(CCOc2cc(OC3CCOCC3)c3c(Nc4c(Cl)ccc5c4OCO5)ncnc3c2)CC1 [saracatinib]
Outline: as §1

[12] = compound: CN1CCN(c2nc(C3=C(c4c[nH]c5ccccc45)C(=O)NC3=O)c3ccccc3n2)CC1 [sotrastaurin]
Outline: as §1

[13] = compound: CN1CC[C@H](c2c(O)cc(O)c3c(=O)cc(-c4ccccc4Cl)oc23)[C@H](O)C1 [alvocidib]
Outline: as §1

[14] = compound: CN1CCc2c(c3ccccc3n2Cc2ccc(C(=O)NO)cc2)C1 [Tubastatin A]
Outline: as §1

[15] = compound: CNC(=O)C1=CC=CC=C1NC2=NC(=NC=C2Cl)NC3=C(C=C(C=C3)N4CCOCC4)OC
Outline: as §1

[16] = compound: CNC(=O)c1ccc(Nc2ncc(C(F)(F)F)c(NCc3nccnc3N(C)S(C)(=O)=O)n2)cc1 [defactinib]
Outline: as §1

[17] = compound: CNCc1ccc(-c2[nH]c3cc(F)cc4c3c2CCNC4=O)cc1 [rucaparib]
Outline: as §1

[18] = compound: CNc1nc(-c2ccc3c(N)n[nH]c3c2)cc(N2C[C@@H](C(=O)NC3CCCCC3)CC[C@H]2C)n1
Outline: as §1

[19] = compound: COC(=O)N[C@@H](C)CNc1nccc(-c2cn(C(C)C)nc2-c2cc(Cl)cc(NS(C)(=O)=O)c2F)n1 [encorafenib]
Outline: as §1

[20] = compound: COC(=O)[C@H](CCSC)NC(=O)C1=C(C=C(C=C1)NC[C@H](CS)N)C2=CC=CC=C2
Outline: as §1

Chain of UniProt Q9H3S7 (Q9H3S7 whole entry, looked up): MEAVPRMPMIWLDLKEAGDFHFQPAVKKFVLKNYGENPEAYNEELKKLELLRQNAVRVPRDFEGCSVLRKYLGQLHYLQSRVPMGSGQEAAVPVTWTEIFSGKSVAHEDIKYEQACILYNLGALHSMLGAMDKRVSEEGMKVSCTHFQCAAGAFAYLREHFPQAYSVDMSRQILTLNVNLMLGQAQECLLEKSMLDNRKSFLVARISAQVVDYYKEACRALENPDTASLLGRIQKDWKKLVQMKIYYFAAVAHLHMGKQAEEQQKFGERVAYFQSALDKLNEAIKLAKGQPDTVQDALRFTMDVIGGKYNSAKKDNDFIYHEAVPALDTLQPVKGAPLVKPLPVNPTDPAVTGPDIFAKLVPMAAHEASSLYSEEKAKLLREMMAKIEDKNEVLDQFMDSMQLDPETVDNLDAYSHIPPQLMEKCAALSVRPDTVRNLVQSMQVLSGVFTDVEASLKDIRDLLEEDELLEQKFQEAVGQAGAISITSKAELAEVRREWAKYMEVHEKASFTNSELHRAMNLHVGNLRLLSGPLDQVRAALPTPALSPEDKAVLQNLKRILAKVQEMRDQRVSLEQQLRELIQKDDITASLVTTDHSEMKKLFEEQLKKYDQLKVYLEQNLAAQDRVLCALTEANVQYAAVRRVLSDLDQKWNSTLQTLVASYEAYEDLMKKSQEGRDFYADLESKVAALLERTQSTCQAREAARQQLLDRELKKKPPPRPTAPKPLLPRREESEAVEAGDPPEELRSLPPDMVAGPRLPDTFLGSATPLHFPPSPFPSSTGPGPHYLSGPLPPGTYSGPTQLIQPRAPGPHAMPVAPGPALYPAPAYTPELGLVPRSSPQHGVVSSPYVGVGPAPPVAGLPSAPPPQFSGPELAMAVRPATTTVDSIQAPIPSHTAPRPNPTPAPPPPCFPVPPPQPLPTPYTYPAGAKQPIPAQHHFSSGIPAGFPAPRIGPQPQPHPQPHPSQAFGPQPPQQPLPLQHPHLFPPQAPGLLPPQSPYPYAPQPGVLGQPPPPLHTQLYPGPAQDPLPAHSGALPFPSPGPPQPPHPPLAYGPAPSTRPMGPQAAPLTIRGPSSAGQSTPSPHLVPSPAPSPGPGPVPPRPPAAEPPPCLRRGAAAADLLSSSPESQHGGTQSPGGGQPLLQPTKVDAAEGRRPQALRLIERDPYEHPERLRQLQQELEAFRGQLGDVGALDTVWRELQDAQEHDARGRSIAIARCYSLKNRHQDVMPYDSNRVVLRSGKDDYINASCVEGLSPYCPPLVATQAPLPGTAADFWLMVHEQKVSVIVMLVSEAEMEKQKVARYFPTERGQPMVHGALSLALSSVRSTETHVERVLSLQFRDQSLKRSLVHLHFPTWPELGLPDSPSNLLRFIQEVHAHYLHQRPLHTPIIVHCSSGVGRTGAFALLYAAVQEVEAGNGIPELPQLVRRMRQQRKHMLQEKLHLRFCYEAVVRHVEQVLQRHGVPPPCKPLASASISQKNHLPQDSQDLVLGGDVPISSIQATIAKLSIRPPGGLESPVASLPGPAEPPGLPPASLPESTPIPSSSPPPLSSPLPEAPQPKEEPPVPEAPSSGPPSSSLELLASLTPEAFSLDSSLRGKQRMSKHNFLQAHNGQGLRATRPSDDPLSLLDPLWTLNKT
Chain of UniProt Q9Y3E5 (Q9Y3E5 whole entry, looked up): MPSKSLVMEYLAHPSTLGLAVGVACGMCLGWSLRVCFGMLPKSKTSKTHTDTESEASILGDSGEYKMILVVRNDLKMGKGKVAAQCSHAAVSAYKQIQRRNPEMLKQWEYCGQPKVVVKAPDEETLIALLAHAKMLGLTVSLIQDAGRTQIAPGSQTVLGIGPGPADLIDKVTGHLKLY
Chain of UniProt Q15257 (Q15257 whole entry, looked up): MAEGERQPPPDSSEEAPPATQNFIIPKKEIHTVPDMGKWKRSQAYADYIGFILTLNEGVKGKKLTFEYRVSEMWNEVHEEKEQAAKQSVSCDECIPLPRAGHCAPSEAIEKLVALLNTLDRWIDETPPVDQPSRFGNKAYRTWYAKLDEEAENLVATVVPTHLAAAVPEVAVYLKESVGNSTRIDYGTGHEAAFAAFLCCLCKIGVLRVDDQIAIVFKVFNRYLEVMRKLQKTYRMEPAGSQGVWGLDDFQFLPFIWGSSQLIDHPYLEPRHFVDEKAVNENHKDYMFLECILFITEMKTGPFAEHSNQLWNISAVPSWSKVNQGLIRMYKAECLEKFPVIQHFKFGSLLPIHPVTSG
Chain of UniProt Q8IV08 (Q8IV08 whole entry, looked up): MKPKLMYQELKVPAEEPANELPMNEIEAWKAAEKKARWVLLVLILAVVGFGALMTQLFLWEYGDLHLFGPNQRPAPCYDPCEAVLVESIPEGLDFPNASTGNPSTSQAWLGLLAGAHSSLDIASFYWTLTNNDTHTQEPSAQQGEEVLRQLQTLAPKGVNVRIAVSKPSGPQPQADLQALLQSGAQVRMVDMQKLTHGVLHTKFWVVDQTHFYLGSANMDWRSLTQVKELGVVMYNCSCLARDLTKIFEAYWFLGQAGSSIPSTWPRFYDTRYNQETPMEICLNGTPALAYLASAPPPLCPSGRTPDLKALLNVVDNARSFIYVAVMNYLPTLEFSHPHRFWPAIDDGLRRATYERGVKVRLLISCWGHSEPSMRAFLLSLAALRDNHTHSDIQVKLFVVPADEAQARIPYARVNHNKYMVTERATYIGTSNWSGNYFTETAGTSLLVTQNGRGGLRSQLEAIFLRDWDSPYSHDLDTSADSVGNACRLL
Chain of UniProt O96011 (O96011 whole entry, looked up, change not shown): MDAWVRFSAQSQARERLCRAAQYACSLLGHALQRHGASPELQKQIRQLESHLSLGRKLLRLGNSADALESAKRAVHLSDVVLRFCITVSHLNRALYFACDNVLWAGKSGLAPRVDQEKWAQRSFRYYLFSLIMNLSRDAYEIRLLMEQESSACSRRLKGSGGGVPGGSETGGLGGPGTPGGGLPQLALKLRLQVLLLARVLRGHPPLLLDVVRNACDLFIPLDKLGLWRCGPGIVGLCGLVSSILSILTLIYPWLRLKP
Chain of UniProt Q6P4A8 (Q6P4A8 whole entry, looked up): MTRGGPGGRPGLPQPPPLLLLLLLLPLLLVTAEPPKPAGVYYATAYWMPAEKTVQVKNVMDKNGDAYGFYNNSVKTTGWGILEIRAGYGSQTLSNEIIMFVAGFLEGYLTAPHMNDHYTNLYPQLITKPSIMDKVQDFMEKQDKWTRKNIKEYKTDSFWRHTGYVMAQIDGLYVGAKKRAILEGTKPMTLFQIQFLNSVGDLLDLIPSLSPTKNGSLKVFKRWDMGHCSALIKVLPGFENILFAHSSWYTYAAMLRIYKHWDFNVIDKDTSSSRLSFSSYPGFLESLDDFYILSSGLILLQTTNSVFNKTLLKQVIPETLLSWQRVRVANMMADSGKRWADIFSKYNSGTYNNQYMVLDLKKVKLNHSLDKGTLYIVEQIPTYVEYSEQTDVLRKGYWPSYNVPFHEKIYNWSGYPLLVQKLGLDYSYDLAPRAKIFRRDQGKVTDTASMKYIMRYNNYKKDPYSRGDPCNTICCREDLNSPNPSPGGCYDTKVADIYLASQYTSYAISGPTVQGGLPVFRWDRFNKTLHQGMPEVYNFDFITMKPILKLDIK
Chain of UniProt P53609 (P53609 whole entry, looked up): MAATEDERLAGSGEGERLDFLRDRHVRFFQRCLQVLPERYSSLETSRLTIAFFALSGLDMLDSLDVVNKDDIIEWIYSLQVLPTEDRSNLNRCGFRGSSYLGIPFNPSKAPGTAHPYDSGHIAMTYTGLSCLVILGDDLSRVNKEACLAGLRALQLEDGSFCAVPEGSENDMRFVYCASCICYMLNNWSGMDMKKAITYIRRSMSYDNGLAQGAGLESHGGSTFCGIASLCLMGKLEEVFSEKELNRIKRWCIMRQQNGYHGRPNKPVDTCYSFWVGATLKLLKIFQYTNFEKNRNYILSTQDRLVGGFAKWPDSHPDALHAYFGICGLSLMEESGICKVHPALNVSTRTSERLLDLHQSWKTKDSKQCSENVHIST
Chain of UniProt P62195 (P62195 whole entry, looked up): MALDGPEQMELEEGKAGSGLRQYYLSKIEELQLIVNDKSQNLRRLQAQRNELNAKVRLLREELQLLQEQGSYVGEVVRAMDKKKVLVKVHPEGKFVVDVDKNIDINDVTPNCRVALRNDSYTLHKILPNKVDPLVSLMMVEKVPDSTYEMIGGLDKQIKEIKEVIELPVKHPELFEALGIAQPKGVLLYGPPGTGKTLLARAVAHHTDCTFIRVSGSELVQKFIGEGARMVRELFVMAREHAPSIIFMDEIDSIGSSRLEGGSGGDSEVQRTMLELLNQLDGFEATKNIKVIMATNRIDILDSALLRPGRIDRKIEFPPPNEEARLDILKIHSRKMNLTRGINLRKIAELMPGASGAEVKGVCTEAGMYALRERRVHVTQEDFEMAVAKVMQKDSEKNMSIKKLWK
Chain of UniProt Q9UMR5 (Q9UMR5 whole entry, looked up): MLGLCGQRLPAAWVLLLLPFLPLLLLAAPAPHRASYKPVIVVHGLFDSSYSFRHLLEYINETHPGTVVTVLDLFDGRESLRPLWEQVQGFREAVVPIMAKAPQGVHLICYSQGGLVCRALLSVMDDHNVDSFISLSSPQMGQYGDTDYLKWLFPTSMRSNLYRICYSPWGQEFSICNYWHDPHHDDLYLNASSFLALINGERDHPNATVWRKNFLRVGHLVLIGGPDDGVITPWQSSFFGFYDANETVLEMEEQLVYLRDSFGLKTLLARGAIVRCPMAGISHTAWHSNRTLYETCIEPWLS

Target | log2 fold change [1] | log2 fold change [2] | log2 fold change [3] | log2 fold change [4] | log2 fold change [5] | log2 fold change [6] | log2 fold change [7] | log2 fold change [8] | log2 fold change [9] | log2 fold change [10] | log2 fold change [11] | log2 fold change [12] | log2 fold change [13] | log2 fold change [14] | log2 fold change [15] | log2 fold change [16] | log2 fold change [17] | log2 fold change [18] | log2 fold change [19] | log2 fold change [20]
PTRH2 (UniProt Q9Y3E5) | -0.004 | -0.09 | 0.013 | -0.018 | -0.003 | -0.067 | 0.057 | 0.001 | -0.042 | 0.018 | -0.008 | 0.027 | -0.09 | -0.052 | 0.148 | -0.009 | -0.002 | -0.051 | 0.017 | 0
PGGT1B (UniProt P53609) | 0.056 | 0.098 | 0.004 | -0.011 | 0.031 | -0.026 | -0.009 | 0.032 | -0.101 | -0.008 | 0 | 0.121 | -0.014 | -0.047 | -0.025 | 0.001 | -0.032 | -0.017 | 0.013 | 0.227 (active)
PTPA (UniProt Q15257) | -0.007 | 0.004 | -0.012 | 0.051 | -0.017 | -0.06 | -0.002 | 0.008 | -0.072 | -0.009 | 0.009 | 0.068 | -0.06 | -0.029 | -0.036 | -0.033 | -0.045 | -0.012 | 0.012 | 0.003
PSMC5 (UniProt P62195) | 0.043 | 0.178 | -0.002 | -0.308 (active) | 0.024 | 0.039 | -0.029 | -0.014 | 0.015 | 0.066 | -0.041 | -0.004 | 0.065 | -0.013 | -0.028 | 0.066 | 0.025 | 0.065 | 0.02 | 0.009
PLBD1 (UniProt Q6P4A8) | -0.063 | -0.076 | -0.022 | -0.016 | -0.005 | -0.028 | 0.088 | -0.049 | -0.01 | -0.352 (active) | 0.024 | 0.071 | -0.017 | -0.013 | 0.054 | 0.023 | 0.034 | 0.001 | 0.001 | 0
POLR2D (UniProt O15514) | 0.206 | 0.135 | -0.017 | 0.17 | 0.11 | 0.043 | -0.02 | -0.02 | -0.101 | 0.056 | 0.064 | 0.015 | 0.22 | -0.064 | -0.114 | 0.165 | 0.056 | 0.026 | 0.003 | -0.038
PPT2 isoform 3 (UniProt Q9UMR5) | -0.57 (active) | -0.87 (active) | -0.006 | -0.021 | 0.005 | 0.206 | -0.068 | 0.048 | -0.051 | -0.682 (active) | 0.042 | 0.022 | -0.04 | 0.018 | 0 | -0.023 | 0.025 | 0.038 | -0.003 | 0.029
PLD3 (UniProt Q8IV08) | -0.369 (active) | -0.437 (active) | -0.038 | 0.041 | 0.052 | 0.035 | 0.014 | -0.007 | -0.027 | -0.488 (active) | 0.034 | 0.013 | -0.024 | 0.004 | 0.016 | -0.005 | -0.094 | -0.037 | 0.007 | 0.009
PSMD3 (UniProt O43242) | 0.039 | 0.133 | 0 | -0.337 (active) | 0.01 | 0.02 | -0.01 | -0.01 | 0.027 | 0.067 | -0.06 | -0.015 | 0.022 | 0.016 | 0.007 | 0.083 | 0.037 | 0.051 | 0.031 | 0.003
PRKACB isoform 2 (UniProt P22694) | -0.025 | -0.031 | 0.004 | -0.033 | 0.008 | -0.009 | -0.048 | 0.025 | -0.042 | -0.022 | -0.013 | -0.119 | -0.014 | -0.035 | -0.101 | 0.004 | 0.002 | 0.018 | 0.011 | 0.022
POLR2G (UniProt P62487) | 0.215 | 0.276 | -0.075 | 0.054 | 0.06 | -0.003 | 0.02 | -0.01 | 0.002 | 0.081 | 0.041 | -0.016 | 0.328 (active) | -0.045 | 0.003 | 0.154 | 0.039 | 0.042 | -0.016 | -0.03
PTPN23 (UniProt Q9H3S7) | -0.163 | -0.453 (active) | 0.019 | 0.013 | -0.024 | -0.006 | 0.073 | 0.017 | 0.016 | -0.106 | -0.007 | -0.13 | -0.061 | 0.112 | 0.055 | -0.169 | 0.074 | -0.055 | 0.043 | -0.023
PEX11B (UniProt O96011) | 0.071 | -0.018 | -0.038 | -0.013 | 0.006 | 0.04 | 0.064 | 0.007 | -0.085 | 0.239 | 0.052 | -0.009 | -0.001 | -0.021 | 0.001 | -0.042 | -0.006 | -0.022 | 0.024 | -0.041
